Screens (PubChem)
Sampled rows, rich in hits. Any-hit rate of the full collection: about 5.8%.
PINK1 expr mod – A Quantitative High throughput Screen to Identify Chemical Modulators of PINK1 Expression | PINK1 immunofluorescence, high-content cytometry, 24 h | actives 0.2% (n = 410,000) | Potency, µM (top dose mostly 76.6 µM), without a hit: at the highest dose activation (PINK1 increase), hits mostly activators; active = well fitted activation curve with a large enough effect; inconclusive = small, poorly fitted or top-dose-only effect; cell line not stated here; note: % of control where 0% means no effect; nearly all actives have a fitted effect of over 65% in size
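Cells are seeded, rested 12 hours, then given compound at five concentrations or DMSO for 24 hours. After fixation, blocking and antibody staining, PINK1 amount and mitochondrial localization are scored; CCCP serves as control.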
KB-V1 cytotox – qHTS assay for MDR1-selective chemotherapeutics: Primary screen using the drug-selected MDR subline cells KB-V1; KB-V1 MDR cells viability, CellTiter-Glo, 72 h; Potency, µM (highest dose often 46.1 µM), hits mostly cytotoxic; actives 3.4% (n = 400,000); note: % is set by controls: 0 for no effect and ±100 for the full control effect; nearly all actives have a fitted effect of over 60% in size
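Cytotoxicity via CellTiter-Glo luminescence after 72 h compound exposure at 37 degrees C. Cells: drug-selected KB-V1 line, DMEM phenol-red free plus 10% FBS. Compounds tested at multiple concentrations; normalized data fitted to concentration-effect curves.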
ALOX12 inh – Primary qHTS assay for inhibitors of human arachidonate 12S-lipoxygenase (ALOX12): Round 2 | Polyunsaturated fatty acid lipoxygenase ALOX12 (Homo sapiens), P18054 | actives 1.1% (n = 580,000) | Potency, µM (titrated, usually from 108 µM), for the others: at the highest dose activity change, negative = inhibition, most hits filed as inhibitors | purified 12hLO, xylenol orange hydroperoxide absorbance; note: % is set by controls: 0 for no effect and ±100 for the full control effect
Target sequence (P18054 whole entry, looked up): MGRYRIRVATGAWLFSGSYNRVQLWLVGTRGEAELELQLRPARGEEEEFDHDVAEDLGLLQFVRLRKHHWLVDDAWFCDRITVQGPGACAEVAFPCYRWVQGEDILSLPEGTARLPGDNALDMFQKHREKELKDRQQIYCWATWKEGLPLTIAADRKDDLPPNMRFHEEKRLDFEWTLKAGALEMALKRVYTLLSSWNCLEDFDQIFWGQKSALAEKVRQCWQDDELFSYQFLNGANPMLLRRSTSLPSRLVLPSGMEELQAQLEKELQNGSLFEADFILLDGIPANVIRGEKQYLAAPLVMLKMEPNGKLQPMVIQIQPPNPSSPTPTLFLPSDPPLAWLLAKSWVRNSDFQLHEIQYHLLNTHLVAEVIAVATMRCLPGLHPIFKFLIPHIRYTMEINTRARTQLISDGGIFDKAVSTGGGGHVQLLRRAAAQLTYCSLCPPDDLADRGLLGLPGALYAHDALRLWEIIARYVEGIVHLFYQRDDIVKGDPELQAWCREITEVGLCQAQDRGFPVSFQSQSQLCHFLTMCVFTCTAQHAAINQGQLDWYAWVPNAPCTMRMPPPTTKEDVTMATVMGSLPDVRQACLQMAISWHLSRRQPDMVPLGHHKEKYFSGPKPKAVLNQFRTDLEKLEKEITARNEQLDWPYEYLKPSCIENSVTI
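Purified human 12hLO at 150 nM in 25 mM Hepes, 0.01% Triton X-100, pH 7.0, preincubated 15 min at room temperature with compound. Reaction started with 40 uM arachidonic acid, 30 min at room temperature. Hydroperoxide measured by Fe-xylenol orange, 573/405 nm absorbance ratio.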
MCF10A rerep – A quantitative high throughput screen for small molecules that induce DNA re-replication in MCF 10a normal breast cells; MCF 10A DNA re-replication, Hoechst nuclear intensity, 48 h; Potency, µM (series often up to 46.1 µM), for the others: top-dose activity, positive = re-replication, most hits filed as activators; actives 2.9% (n = 350,000); AID 624296, 2012; note: % of control where 0% means no effect; nearly all actives have a fitted effect of over 50% in size
KB-3-1 cytotox – qHTS assay for MDR1-selective chemotherapeutics: Primary screen using the parental adenocarcinoma cell KB-3-1; actives 1.4% (n = 400,000); KB-3-1 viability, CellTiter-Glo ATP luminescence, 72 h; AID 1347075, 2019; Potency, µM (highest dose often 46.1 µM), most hits filed as cytotoxic; note: % is set by controls: 0 for no effect and ±100 for the full control effect; nearly all actives have a fitted effect of over 60% in size
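Screening of KB-3-1 cells (DMEM, 10% FBS, phenol-red free) ran from lowest to highest compound concentration; after 72 h at 37 °C viability was read luminescently and curves fitted.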
SW480 rereplic – A quantitative high throughput screen for small molecules that induce DNA re-replication in SW480 colon adenocarcinoma cells; SW480 DNA re-replication, Hoechst DNA content imaging, 48 h; Potency, µM (highest dose often 46.1 µM), for the others: top-dose re-replication activation, hits mostly activators; actives 1.8% (n = 340,000); AID 624297, 2012; note: % of control where 0% means no effect; nearly all actives have a fitted effect of over 55% in size
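250 cells/well; 23 nL cpd via pin tool; 48 hr, 37 C, 5% CO2; Hoechst 40 min; imager read of total nuclear intensity, ex 405/em 500-530 nm.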
* hit, by the source's call; ! = not confirmed by another sample; [ ] = remark or other dose. Unless noted, calls come from the whole dose curve; as a rule, active = well fitted curve in the direction sought with a large enough effect; inconclusive = small, poorly fitted or top-dose-only effect, or another doubt; inactive = no such curve, though single readings can be large; an effect the other way counts as inactive or inconclusive. Potency is the fitted concentration of half-maximal effect.

For Cn1nnnc1Sc1ncnc2scc(-c3cccc(F)c3)c12 the results were PINK1 expr mod -0.6%, KB-V1 cytotox inactive, ALOX12 inh -11.6%, MCF10A rerep inconclusive, KB-3-1 cytotox inactive and SW480 rereplic 4.2%.
Cc1cc(N2C(=O)C(O)=C(C(=O)c3ccc(C)o3)C2c2cccc(Cl)c2)no1 (stereo unspecified) was read as PINK1 expr mod 2.5%, KB-V1 cytotox inconclusive, ALOX12 inh 44.7µM* and KB-3-1 cytotox inconclusive.
For CNC[C@H](O)c1ccc(O)c(O)c1 the results were PINK1 expr mod 0.8%, KB-V1 cytotox inactive, ALOX12 inh 1.4µM*!, MCF10A rerep 0.1%, KB-3-1 cytotox inactive and SW480 rereplic 3.1%.
For COc1ccc(N(C(=O)CCl)C(C(=O)NCCc2ccccc2)c2cccs2)cc1 (stereo unspecified) the results were PINK1 expr mod -5.0%, KB-V1 cytotox 18.4µM*, ALOX12 inh 0.0%, MCF10A rerep inconclusive, KB-3-1 cytotox 7.31µM* and SW480 rereplic 3.26µM*.
`CC(C)CCNc1nc(C(=O)OC(C)C(=O)NC(=O)NC2CC2)cs1` (stereo unspecified) gave ALOX12 inh -27.0%.
FC(F)(F)c1ccccc1-c1cncnc1-n1ccnc1 was read as PINK1 expr mod 0.3% and ALOX12 inh -12.1%.
Screening CC(O)CNS(=O)(=O)c1ccc(Oc2ccc(S(=O)(=O)NCC(C)O)cc2)cc1 (stereo unspecified) returned ALOX12 inh -15.3%.
For Cc1cccc(/C=C/c2onc(C)c2S(=O)(=O)N2CCC(C(=O)N3CCC(C)CC3)CC2)c1 the results were PINK1 expr mod -1.7%, KB-V1 cytotox inconclusive, ALOX12 inh inconclusive, MCF10A rerep inconclusive, KB-3-1 cytotox 16.4µM*! and SW480 rereplic 13.4%.
For CCCc1noc(-c2ccn3c(CNC(=O)c4ccccc4Cl)nnc3c2)n1 the results were ALOX12 inh 39.8µM*.
COC(=O)c1c(C)cccc1C1CN=NC12Cc1ccccc1C2=O (stereo unspecified) was read as PINK1 expr mod -2.5%, KB-V1 cytotox 20.6µM*, ALOX12 inh 1.1%, MCF10A rerep -5.3%, KB-3-1 cytotox inactive and SW480 rereplic -4.2%.
For O=C(/C=C/c1ccc(O)c(O)c1)OC(Cc1ccc(O)c(O)c1)C(=O)O (stereo unspecified) the results were PINK1 expr mod 0.7%, KB-V1 cytotox inactive, ALOX12 inh inconclusive, MCF10A rerep -16.8%, KB-3-1 cytotox inconclusive and SW480 rereplic 1.5%.
For CC1CCN(CC(=O)Nc2nc(-c3ccccc3)cs2)CC1 the results were PINK1 expr mod -0.9%, KB-V1 cytotox inactive, ALOX12 inh 0.0%, MCF10A rerep inconclusive, KB-3-1 cytotox inactive and SW480 rereplic -2.0%.
`CCS(=O)(=O)Nc1cccc(C2=NN(S(=O)(=O)c3ccccc3)C(c3ccccc3C)C2)c1` (stereo unspecified) gave ALOX12 inh 3.7%.
For CCCCCc1c(CC)ncn1CCc1ccccc1OC the results were PINK1 expr mod 31.6µM*, KB-V1 cytotox inconclusive, ALOX12 inh -9.1% and KB-3-1 cytotox 16.4µM*.
`CCOc1cccc2cc(-c3nnc(NCc4ccco4)s3)c(=O)oc12` gave PINK1 expr mod 8.4%, KB-V1 cytotox inactive, ALOX12 inh 27.9%, MCF10A rerep 20.6µM*, KB-3-1 cytotox inactive and SW480 rereplic inconclusive.
Screening Cc1c(Cc2ccccc2)sc(NC(=O)Cc2ccccc2)c1C(N)=O returned PINK1 expr mod 7.6%, KB-V1 cytotox inactive, ALOX12 inh 15.8µM*, MCF10A rerep 1.5%, KB-3-1 cytotox inactive and SW480 rereplic 1.4%.
`COc1ccc(NC(=O)c2ccccc2SCc2ccc(C#N)cc2)cc1OC` gave ALOX12 inh 35.5µM*.
For COc1ccc(CN(C(=O)c2ccco2)c2ccc(C)c(C)c2)cc1 the results were PINK1 expr mod 3.4%, KB-V1 cytotox inconclusive, ALOX12 inh 0.9%, MCF10A rerep 10.3µM*, KB-3-1 cytotox 16.4µM* and SW480 rereplic 16.4µM*.
`COc1cc(Br)c2cc(C(=O)O)[nH]c2c1OC` gave ALOX12 inh -11.0%.
`CN(C)/C=C/C(=O)c1ccc(N2CCN(c3ncc(C(F)(F)F)cc3Cl)CC2)cc1` gave PINK1 expr mod inconclusive, KB-V1 cytotox inconclusive, ALOX12 inh 409.7%, MCF10A rerep inconclusive, KB-3-1 cytotox inconclusive and SW480 rereplic 12.5%.
`COc1cccc(CN2CCN(Cc3cc(OC)c(OC)c(OC)c3)CC2)c1OC` gave PINK1 expr mod 1.4%, KB-V1 cytotox inconclusive, ALOX12 inh inconclusive, MCF10A rerep 6.5%, KB-3-1 cytotox inactive and SW480 rereplic -0.1%.
For O=C(NC(c1ccc(Cl)cc1)c1ccsc1)C1CCN(CCOc2ccc(Cl)cc2)CC1 (stereo unspecified) the results were PINK1 expr mod 0.3%, KB-V1 cytotox inactive, ALOX12 inh 31.6µM* and KB-3-1 cytotox inactive.
`O=C(CCCc1cccs1)NCc1ccc(OCc2cccnc2)cc1` gave ALOX12 inh 7.0%.
Screening O=C(CC1(C(=O)O)CCCCCC1)Nc1ccccc1NS(=O)(=O)c1ccc(F)cc1 returned ALOX12 inh 15.2%.
CCNC(=S)NNC(=O)c1ccccc1Cl was read as PINK1 expr mod 0.4%, KB-V1 cytotox inactive, ALOX12 inh 18.9%, MCF10A rerep inconclusive, KB-3-1 cytotox inactive and SW480 rereplic -37.6%.
Screening COC(=O)CCS(=O)(=O)c1ccc(C)c(C)c1 returned ALOX12 inh -0.2%.
Screening CC(C)c1ccc(NC(=S)NC2CCSc3ccccc32)cc1 (stereo unspecified) returned ALOX12 inh 35.5µM*.
For COCCOCCn1c(/C=C/c2ccccc2)nc2ccccc21 the results were PINK1 expr mod 0.3%, KB-V1 cytotox inconclusive, ALOX12 inh 26.6%, MCF10A rerep 0.2%, KB-3-1 cytotox inactive and SW480 rereplic -11.7%.
Screening CNc1nc(N2CCc3ccccc32)ncc1F returned KB-V1 cytotox 1.64µM*, ALOX12 inh -19.7%, MCF10A rerep -2.2%, KB-3-1 cytotox inconclusive and SW480 rereplic -0.9%.
